# Screen size: about 69,000 compounds; about 8,600 (12%) showed an effect of 50% or more. The full list was thinned out, with strong results kept by preference.
# Test system: Plasmodium berghei
# Assay: Screen against P. berghei liver stage (PbLuc), transformed with Luciferase, at 10uM
# Type: functional, HepG2
# Conditions: tested at 10 uM
row,SMILES,INHIBITION
1,Cc1ccc(-c2cc(CNCCn3cc(C)cn3)on2)cc1,60.4%
2,CCn1cc(C(=O)N2CCOC(c3nc(-c4cccs4)no3)C2)cn1 (stereo not given),73.8%
3,Cn1cncc1CN1CCC2(CC1)COCCN(S(C)(=O)=O)C2,4.68%
4,Cc1nc(O)ccc1C(=O)NCc1ncoc1C,-17.3%
5,O=C1CCCN1Cc1ncn2c1CN(C(=O)NC1CCCCC1)CCC2,-19.5%
6,CN(C)C(=O)N1CCC(c2nc3ccc(-c4ccccc4)cn3n2)CC1,65.3%
7,Cc1nccc(NCc2cncc3c2CCN(S(C)(=O)=O)C3)n1,59.3%
8,CC(C)Nc1nc(N2CCCC2)nc2c1CN(C)CC2,22.4%
9,O=C(c1csc(-c2ccccn2)n1)N1CCCC1Cn1cccn1 (stereo not given),38.8%
10,CCc1ccc(CN2Cc3nccn3CC(Cn3cncn3)C2)o1 (stereo not given),-14.3%
11,O=C(CCc1ccccc1)C1CCCN(Cc2cncn2C2CC2)C1 (stereo not given),27.4%
12,Cc1nnc(CN2C[C@H](NC(=O)C3CCOCC3)[C@@H](C(C)C)C2)s1,90.2%
13,CCNC(=O)[C@@H]1C[C@H](N)CN1c1cc(C(F)(F)F)nc(N2CCCC2)n1,-122%
14,O=C(c1ccon1)N1CCCC(n2cncn2)C1 (stereo not given),9.82%
15,COc1ccccc1CC(=O)NCc1ccnc(NC2CC2)c1,75.7%
16,Cc1oc(C)c(C(=O)NCc2cccc(C(N)=O)c2)c1C,-39.7%
17,COCC(=O)N1CCCCC1c1ccnc(Nc2ncc(C)s2)n1 (stereo not given),48.4%
18,c1cnc2[nH]c(C3CCCC3)c(CN3CCCCC3)c2c1,-2.11%
19,Cc1noc(C)c1CN1C[C@H](OCC2CC2)[C@H]2COC[C@H]21,-41%
20,O=C(NCC1CCCN(Cc2cccc3nonc23)C1)c1ccc[nH]1 (stereo not given),70.3%
21,CC(C)CC(NC(=O)c1cccs1)c1nc2cccnc2n1C (stereo not given),-11.4%
22,Cc1nsc2ncc(C(=O)N3CCCC3c3cnn(C)c3)cc12 (stereo not given),19.2%
23,Cc1noc(C)c1CN(C)C(=O)C1CCCc2ccccc21 (stereo not given),26.6%
24,O=C(NCCCN1CCCC1=O)c1ccc(-n2ccc3ccccc32)s1,-45.5%
25,CNC(=O)NC(=O)C(C)N(C)CCCc1cc(-c2ccccc2)no1 (stereo not given),-14.18%
26,Cc1cnn(CC2CCCN2C(=O)CCc2ccc3c(c2)OCO3)c1 (stereo not given),9.64%
27,Cc1ccc2c(c1)nc1n2[C@@H](CNC(=O)c2ccccn2)COC1,57%

row,SMILES,INHIBITION
1,CN(CC1(CO)CCOCC1)[C@@H]1c2ccccc2C2(CCNCC2)[C@H]1O,21.55%
2,O=C(c1cccnc1O)N1CCOC(c2ccc(Cl)cc2)C1 (stereo not given),68.6%
3,Cc1cc(C)n2ncc(CN3C[C@@H](O)[C@H](Oc4ccccc4)C3)c2n1,-5.71%
4,COc1ccc(-n2nc(C(C)=O)c(C(C)=O)c2C)cc1Cl,-7.27%
5,CCn1cc(S(=O)(=O)N(CCc2ccccc2)Cc2ccn(C)n2)cn1,21.425%
6,O=S(=O)(C1CC1)N1CCO[C@@H]2CN(Cc3cccs3)C[C@@H]2C1,-23.4%
7,Cc1noc(C)c1CN1C[C@@H](N(C)Cc2ccco2)[C@H]2OCCC[C@H]21,20.6%
8,CC(C)N1CCOC(CC(=O)N2CCCN(Cc3cccs3)CC2)C1 (stereo not given),28.5%
9,CN(C)Cc1ccnc(C2CCCN2Cc2cc3ccccc3s2)n1 (stereo not given),19.6%
10,Cc1cccc(C(=O)Nc2c(C(N)=O)n[nH]c2C)c1C,-41.9%
11,CCn1c(C2CCN(C(=O)c3cc(Cl)no3)CC2)nn(C)c1=O,-34.7%
12,CCC(C)(N)c1nc(=O)c(C)c(C)[nH]1 (stereo not given),43.6%
13,O=C(NCc1nc2cc(F)ccc2[nH]1)c1ccc[nH]1,-7.16%
14,CCc1nn(C)c(Cl)c1CN1CCN(c2ccc(C(N)=O)cn2)CC1,40.7%
15,CCCNC(c1ccc(F)cc1)c1cccnc1 (stereo not given),42.1%
16,COC1COC2(CCN(Cc3ccc4ccccc4n3)CC2)C1 (stereo not given),57.4%
17,Cc1ncc(C(=O)N2CC[C@@]3(O)CCN(C(=O)N(C)C)C[C@H]3C2)cn1,37.8%
18,COc1ccc(C(=O)N2CCOc3ccncc32)cc1,60%
19,c1cnn(CC2CCCCN2Cc2noc(C3CC3)n2)c1 (stereo not given),-42.65%
20,CCc1ccc(C(C)NC(=O)c2ccc(CS(C)(=O)=O)o2)cc1 (stereo not given),50.8%
21,Cc1cnn(CC2CCCN2C(=O)Cn2nc(C)c(Cl)c2C)c1 (stereo not given),-41.5%
22,CC(C)N(C)S(=O)(=O)c1ccc2c(c1)CCN(C(=O)c1cccnn1)C2,23.2%
23,COCCNc1ccc(CNCc2cnc3nc(C)cc(C)n23)cc1,-45.7%
24,CCc1ccc(O)c(C(=O)N2CCN(CC(=O)N(C)C)CC2)c1,47.7%
25,CCc1nc(C)c(C(=O)NCCn2nc3ccccn3c2=O)s1,-11%
26,CCCNC(=O)c1cc2c(s1)CCN2C(=O)CN(C)C,-25.2%
27,Cc1cc2n(n1)CC(CNCCc1cnn(C)c1)CN2 (stereo not given),54.3%

row,SMILES,INHIBITION
1,CNC(=O)[C@@H]1[C@@H](OC(=O)Nc2ccccc2)C(=O)N(C)C12CCNCC2,35.8%
2,CN(Cc1cnn(C)c1)CC(O)c1ccc2c(c1)OCO2 (stereo not given),46.6%
3,O=C(N1CCOCC(O)C1)C1(c2ccc(Cl)cc2)CCC1 (stereo not given),0.0996%
4,Cc1nc(C2NC3(CCCC3)C(=O)N2CC2CC2)cs1 (stereo not given),47.7%
5,Cc1nn(C)c(Cl)c1C1CCCN1CC(=O)NC1CCCC1 (stereo not given),53%
6,O=S(=O)(NCC1CCN(c2cnccn2)CC1)c1ccc(F)c(Cl)c1,-54.5%
7,CCOc1ccc(CCCC(=O)N2CCC(c3nnn[nH]3)CC2)cc1C,17.7%
8,CC(C)NC(=O)N1CC(=O)c2sc(NC3CCCCC3)nc2C1,-16.7%
9,CCc1nc(N)sc1C(=O)N1CCCC(COc2cccc(C)c2)C1 (stereo not given),-24.8%
10,CCn1cc(CN2CCCN(C(=O)c3ccc(C)nc3)CC2)cn1,-47.6%
11,O=C(NCCCc1nc(=O)[nH][nH]1)Nc1ccc(Cl)cc1,23.9%
12,CCN1CCN(C(=O)c2ccc3c(c2)CCCN3)[C@H]2CS(=O)(=O)C[C@H]21,33.2%
13,CN(Cc1ccncn1)C(=O)CCC(=O)NC1CCCC1,39.4%
14,CC(=O)N1N=C(COc2ccc3c(c2)OCO3)OC1c1ccc(C)cc1 (stereo not given),-51.1%
15,COCCNC(=O)NC1(c2nc(C)no2)CCCCC1,19.2%
16,O=C1OCCN1CCSc1nnnn1C1CCOCC1,54.5%
17,O=C(c1ccsc1)N1C[C@@H]2OCCN(CCN3CCCC3)[C@@H]2C1,82.3%
18,CNC(=O)CCc1cc(C2CCCN2S(C)(=O)=O)nc(C)n1 (stereo not given),6.33%
19,CC(C(=O)NC(N)=O)N(C)CCCc1cc(-c2ccccc2)no1 (stereo not given),-28.36%
20,COc1cccc2cc(CNCc3ccc(N4CCCC4)nc3)oc12,21.6%
21,COc1cccc(CN2CCC3(CC2)CCN(c2ncccn2)C3)c1,11.3%
22,O=C(Cn1cc(-n2cccc2)cn1)NCC(F)(F)F,6.83%
23,CCc1ccc(C(=O)NC2CCc3nc(C)cn3C2)o1 (stereo not given),2.75%
24,Cc1nccn1-c1cccc(C2CCCN2S(=O)(=O)N(C)C)n1 (stereo not given),53%
25,O=c1[nH]c(CN2CCCC(Cn3cncn3)C2)nc2ccccc12 (stereo not given),21.01%
26,CNC(=O)c1nc2c(s1)CCN(C(=O)c1cccc(OC)c1)CC2,-78%
27,CC(C)[C@H]1CN(Cc2c[nH]nn2)C[C@@H]1NC(=O)C1CCOCC1,16.3%

row,SMILES,INHIBITION
1,Cc1nc(C)c(C(=O)N2CCCC2(C)C(=O)NC2CCCC2)o1 (stereo not given),46.2%
2,Fc1cccc(-c2nnn3c2COC(CNCc2ccsc2)C3)c1 (stereo not given),52%
3,Cc1cccnc1C(=O)N1CCCC(Cc2cncc3ccccc23)C1 (stereo not given),-63.5%
4,COC(=O)c1ccccc1NS(=O)(=O)c1c(C)nn(C)c1C,-7.93%
5,CCOC(=O)N1CCN(C(=O)c2snnc2-c2ccc(OC)cc2)CC1,4.66%
6,Cc1ccc(CN(CCCn2ccnc2)Cc2cccs2)s1,82.1%
7,CC(C)COC1CCN(C(=O)c2ccc(C(F)(F)F)[nH]c2=O)CC1,63.5%
8,COc1ccc(-c2ncccc2C(=O)N2C[C@@H]3CC[C@H]2C3)cn1,29.1%
9,Cc1n[nH]c2nc(-c3cc(Br)ccc3O)cc(C(=O)O)c12,4.82%
10,Cc1cc(Cc2ccccc2)cc(C2CCCNC2)n1 (stereo not given),28.5%
11,CCC(=O)N1CCCCC1c1nc(N(C)C)ncc1-c1cc(C)no1 (stereo not given),22.5%
12,CN1[C@@H]2CC[C@H]1CN(C(=O)c1nnc3n1CCCC3)CC2,-151%
13,CCc1ncc(CN2CCN(CCOC)CC2)cn1,11.1%
14,CCOc1ncccc1NC(=O)N1CCCN(C(=O)OC)CC1,-5.1%
15,O=C(c1ccco1)N1CCCC2(CN(Cc3cccs3)CCO2)C1 (stereo not given),2.02%
16,CNC(=O)c1sc2ccccc2c1CC1CCCCN1Cc1ncc[nH]1 (stereo not given),42.2%
17,Cc1nccn1-c1ccc(C(C)NCCc2ccccn2)cc1 (stereo not given),62.8%
18,N#Cc1cccc(S(=O)(=O)N2CCCCC2CCN2CCCC2)c1 (stereo not given),51.3%
19,CO[C@@H]1CCN(Cc2cccs2)[C@@H]2CN(Cc3ccncc3)C[C@@H]21,46.4%
20,Cc1ccccc1NC(=O)Nc1c[nH]c(=O)[nH]c1=O,35.7%
21,Cc1nc(NC2CC2)c2c(n1)c(C)nn2C,29.3%
22,CCOCC1CN(C(=O)c2cccs2)Cc2cnn(CC3CC3)c21 (stereo not given),14.6%
23,CC(C)CNC(=O)c1ccc2nnc(C3CCN(S(C)(=O)=O)C3)n2c1 (stereo not given),40.9%
24,COc1c(CNC2CCCOc3ccc(F)cc32)c(C(C)C)nn1C (stereo not given),0.914%
